Results reported in PubChem BioAssay (NCATS).
Results filed as inconclusive are left out. Calls of active or inactive are those of the source. Calls come from the whole dose curve; as a rule, active = well fitted cell-killing curve with a large enough effect; inconclusive = small, poorly fitted or top-dose-only effect, or effect the other way; inactive = flat fitted curve, though single readings scatter.

Legend:
Experiment in all cases: Primary qHTS to identify gynecologic anti-cancer compounds using libraries of approved drugs and bioactive compounds (AID 1345084); note: nearly all actives have a fitted effect of over 55% in size
C33A = details: Gynecologic cancer cell panel viability, ATPlite luminescence, 48 h; series mostly up to 57.5 µM
Method in brief: (§1)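 In this quantitative HTS, cell killing is estimated from loss of ATP-dependent luciferase light. Cells see five compound concentrations over a 48 h exposure.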

CAOV3 = details: Gynecologic cancer cell panel viability, ATPlite luminescence, 48 h; series mostly up to 57.5 µM
Method in brief: as §1

CASKI = details: Gynecologic cancer cell panel viability, ATPlite luminescence, 48 h; series mostly up to 57.5 µM
Method in brief: as §1

Es-2 = details: Gynecologic cancer cell panel viability, ATPlite luminescence, 48 h; series mostly up to 57.5 µM
Method in brief: as §1

HeLa = details: Gynecologic cancer cell panel viability, ATPlite luminescence, 48 h; series mostly up to 57.5 µM
Method in brief: as §1

Hek293T = details: Gynecologic cancer cell panel viability, ATPlite luminescence, 48 h, control line for the selectivity index; series mostly up to 57.5 µM
Method in brief: as §1

JEG-3 = details: Gynecologic cancer cell panel viability, ATPlite luminescence, 48 h; series mostly up to 57.5 µM
Method in brief: as §1

OV90 = details: Gynecologic cancer cell panel viability, ATPlite luminescence, 48 h; series mostly up to 57.5 µM
Method in brief: as §1

PA-1 = details: Gynecologic cancer cell panel viability, ATPlite luminescence, 48 h; series mostly up to 57.5 µM
Method in brief: as §1

SKOV3 = details: Gynecologic cancer cell panel viability, ATPlite luminescence, 48 h; series mostly up to 57.5 µM
Method in brief: as §1

Tov-21-G = details: Gynecologic cancer cell panel viability, ATPlite luminescence, 48 h; series mostly up to 57.5 µM
Method in brief: as §1

Tov112D = details: Gynecologic cancer cell panel viability, ATPlite luminescence, 48 h; series mostly up to 57.5 µM
Method in brief: as §1
% is set by controls: 0 for no effect and ±100 for the full control effect.

Nc1nc2c(ncn2[C@@H]2O[C@@H]3COP(=O)(O)O[C@H]3[C@H]2O)c(=O)[nH]1
inactive: Potency (C33A) | Potency (CAOV3) | Potency (CASKI) | Potency (Es-2) | Potency (HeLa) | Potency (Hek293T) | Potency (JEG-3) | Potency (OV90) | Potency (PA-1) | Potency (SKOV3) | Potency (Tov-21-G) | Potency (Tov112D)

Cc1cc(C)nc(NS(=O)(=O)c2ccc(NC(=S)NC(=O)COc3ccc(Br)cc3Cl)cc2)n1
inactive: Potency (C33A) | Potency (CAOV3) | Potency (CASKI) | Potency (Es-2) | Potency (HeLa) | Potency (Hek293T) | Potency (JEG-3) | Potency (OV90) | Potency (PA-1) | Potency (SKOV3) | Potency (Tov-21-G) | Potency (Tov112D)

C[C@@H]1CN(Cc2ncccn2)C[C@H]1c1nc2c(cnn2C2CCOCC2)c(=O)[nH]1
inactive: Potency (C33A) | Potency (CAOV3) | Potency (CASKI) | Potency (Es-2) | Potency (HeLa) | Potency (Hek293T) | Potency (JEG-3) | Potency (OV90) | Potency (PA-1) | Potency (SKOV3) | Potency (Tov-21-G) | Potency (Tov112D)

C=C[C@H]1[C@H](O[C@@H]2O[C@H](CO)[C@@H](O)[C@H](O)[C@H]2O)OC=C(C(=O)OC)[C@H]1CCOC(=O)c1cc(O)c(O)c(O)c1
inactive: Potency (C33A) | Potency (CAOV3) | Potency (CASKI) | Potency (Es-2) | Potency (HeLa) | Potency (Hek293T) | Potency (JEG-3) | Potency (OV90) | Potency (PA-1) | Potency (SKOV3) | Potency (Tov-21-G) | Potency (Tov112D)

C=C(CO[C@@H]1O[C@H](CO[C@@H]2OC[C@](O)(CO)[C@H]2O)[C@@H](O)[C@H](O)[C@H]1O)C1Cc2cc(C(C)=O)ccc2O1 (stereo partly drawn)
inactive: Potency (C33A) | Potency (CAOV3) | Potency (CASKI) | Potency (Es-2) | Potency (HeLa) | Potency (Hek293T) | Potency (JEG-3) | Potency (OV90) | Potency (PA-1) | Potency (SKOV3) | Potency (Tov-21-G) | Potency (Tov112D)

COc1ccc(/C=C\C(=O)O)c(O[C@@H]2O[C@H](CO)[C@@H](O)[C@H](O)[C@H]2O)c1
inactive: Potency (C33A) | Potency (CAOV3) | Potency (CASKI) | Potency (Es-2) | Potency (HeLa) | Potency (Hek293T) | Potency (JEG-3) | Potency (OV90) | Potency (PA-1) | Potency (SKOV3) | Potency (Tov-21-G) | Potency (Tov112D)

CC(C)=CC/C=C(\C)[C@H]1CC[C@]2(C)[C@@H]1[C@H](O)C[C@@H]1[C@@]3(C)CC[C@H](O)C(C)(C)[C@@H]3[C@@H](O[C@@H]3O[C@H](CO)[C@@H](O)[C@H](O)[C@H]3O)C[C@]12C
inactive: Potency (C33A) | Potency (CAOV3) | Potency (CASKI) | Potency (Es-2) | Potency (HeLa) | Potency (Hek293T) | Potency (JEG-3) | Potency (OV90) | Potency (PA-1) | Potency (SKOV3) | Potency (Tov-21-G) | Potency (Tov112D)

CC(NC(=O)C(O)C(C)C)C(=O)NC1C(=O)N(C)CCc2ccccc21 (stereo not drawn)
inactive: Potency (C33A) | Potency (CAOV3) | Potency (CASKI) | Potency (Es-2) | Potency (HeLa) | Potency (Hek293T) | Potency (JEG-3) | Potency (OV90) | Potency (PA-1) | Potency (SKOV3) | Potency (Tov-21-G) | Potency (Tov112D)

O=C(O)Cc1cn(C2OCC(O)C(O)C2O[C@@H]2O[C@H](CO)[C@@H](O)[C@H](O)[C@H]2O)c2ccccc12 (stereo partly drawn)
inactive: Potency (C33A) | Potency (CAOV3) | Potency (CASKI) | Potency (Es-2) | Potency (HeLa) | Potency (Hek293T) | Potency (JEG-3) | Potency (OV90) | Potency (PA-1) | Potency (SKOV3) | Potency (Tov-21-G) | Potency (Tov112D)

CC1OC(OC2C(O)C(OC3CCC4(C)C(CCC5(C)C4CC=C4C6CC(C)(COC7OC(CO)C(O)C(O)C7O)CC(O)C6(C)CCC45C)C3(C)C)OC(C(=O)O)C2O)C(O)C(O)C1OC1OCC(O)C(O)C1O (stereo not drawn)
inactive: activity change, negative = cytotoxicity (C33A) 5.66% [at 11.6 µM] | activity change, negative = cytotoxicity (CAOV3) -0.364% [at 11.6 µM] | activity change, negative = cytotoxicity (CASKI) -2.68% [at 11.6 µM] | activity change, negative = cytotoxicity (Es-2) 8.83% [at 11.6 µM] | activity change, negative = cytotoxicity (HeLa) 12.4% [at 11.6 µM] | activity change, negative = cytotoxicity (Hek293T) 11.9% [at 11.6 µM] | activity change, negative = cytotoxicity (JEG-3) 10.4% [at 11.6 µM] | activity change, negative = cytotoxicity (OV90) 0.532% [at 11.6 µM] | activity change, negative = cytotoxicity (PA-1) 13.5% [at 11.6 µM] | activity change, negative = cytotoxicity (SKOV3) 37.6% [at 11.6 µM] | activity change, negative = cytotoxicity (Tov-21-G) 6.66% [at 11.6 µM] | activity change, negative = cytotoxicity (Tov112D) 7.29% [at 11.6 µM]

CC1=C(C(=O)O)/C(=C\CO[C@@H]2O[C@H](CO)[C@@H](O)[C@H](O)[C@H]2O)C(OC(=O)/C=C/c2ccc(O)cc2)C1 (stereo partly drawn)
inactive: Potency (C33A) | Potency (CAOV3) | Potency (CASKI) | Potency (Es-2) | Potency (HeLa) | Potency (Hek293T) | Potency (JEG-3) | Potency (OV90) | Potency (PA-1) | Potency (SKOV3) | Potency (Tov-21-G) | Potency (Tov112D)

C=C(CO)C12OC1C1(C)C(=CC2=O)C(O)C(O)CC1C (stereo not drawn)
inactive: Potency (C33A) | Potency (CAOV3) | Potency (CASKI) | Potency (Es-2) | Potency (HeLa) | Potency (Hek293T) | Potency (JEG-3) | Potency (OV90) | Potency (PA-1) | Potency (SKOV3) | Potency (Tov-21-G) | Potency (Tov112D)

COC(=O)C[C@H]1C(C)(C)[C@H](OC(C)=O)C2CC3=C4CC(=O)O[C@@H](c5ccoc5)[C@]4(C)CCC3[C@@]1(C)C2=O (stereo partly drawn)
inactive: Potency (C33A) | Potency (CAOV3) | Potency (CASKI) | Potency (Es-2) | Potency (HeLa) | Potency (Hek293T) | Potency (JEG-3) | Potency (OV90) | Potency (PA-1) | Potency (SKOV3) | Potency (Tov-21-G) | Potency (Tov112D)

C=C1CC[C@@H]2[C@](C)(CO[C@@H]3O[C@H](CO)[C@@H](O)[C@H](O)[C@H]3O)[C@H](O)CC[C@@]2(C)[C@@H]1C/C=C1/C(=O)OC[C@H]1O
inactive: Potency (C33A) | Potency (CAOV3) | Potency (CASKI) | Potency (Es-2) | Potency (HeLa) | Potency (Hek293T) | Potency (JEG-3) | Potency (OV90) | Potency (PA-1) | Potency (SKOV3) | Potency (Tov-21-G) | Potency (Tov112D)
